A word on the inhibition: it is the relative decrease from the control value, in per cent.

Structures are written as SMILES. Out of some 1,400 compounds screened, about 970 (69%) were called active. About 5% were inconclusive and are not listed. So high a share suggests a set chosen from earlier hits. A selection follows. Values without a mark were called inactive. Cut-off read from the data, not from the text of the source: active = inhibition above about 45%; inconclusive = no clear call, values can overlap the other calls; inactive = below that.

The values that follow come from PubChem BioAssay AID488859 (Sanford-Burnham Center for Chemical Genomics, 2010).

Chain of Ubiquitin-conjugating enzyme E2 N (Homo sapiens) (P61088 whole entry, looked up): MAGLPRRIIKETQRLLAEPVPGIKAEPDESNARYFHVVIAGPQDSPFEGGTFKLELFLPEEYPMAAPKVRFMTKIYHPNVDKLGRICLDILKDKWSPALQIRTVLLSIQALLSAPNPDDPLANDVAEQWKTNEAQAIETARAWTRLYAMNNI

This assay concerns the target Ubiquitin-conjugating enzyme E2 N (Homo sapiens) (UniProt P61088). Put plainly: retested blockers of UBC13 chain formation – biochemical, TR-FRET, single concentration, confirmation (AID 488859). To be noted: UBC13 polyubiquitination, at 10 µM, hits give high values. A general note: Time-resolved FRET reads energy transfer from a long-lived donor to a nearby acceptor.
As to `O=c1cc(CO)oc(C(Nc2cccc([N+](=O)[O-])c2)c2ccccn2)c1O` (configuration not stated), the inhibition was 39.1%. Consider `COc1ccc2sc(-c3ccccc3OC)c(-c3ccc(OCCN4CCCC4)cc3)c2c1`, for which the inhibition is 54.8% (active). On to `Cc1ncc(CO)c(/C=N/NC(=O)c2cccc(S(=O)(=O)N3CCCC3)c2)c1O`, for which the inhibition was 32.9%. Under `C#CCOCCOCCOCCNc1nc(N2CCN(C(=O)[C@H](CCCCN)n3cc([C@@H](N)C(C)CC)nn3)CC2)nc(N2CCN(C(=O)[C@H](Cc3ccc(O)cc3)n3cc([C@@H](N)C(C)CC)nn3)CC2)n1` (some centres not stated) stands 105% (active); under `CC[C@@H](C)[C@@H]1CN([C@@H](C)CN2CCC[C@H]2CN2C(N)=NC[C@H]2C(C)C)C(=N)N1CCc1ccc(Cl)c(Cl)c1`, 38.2%; under `CN(C)CCCN(C(=O)c1ccc(S(=O)(=O)N2CCCCCC2)cc1)c1nc2cc3c(cc2s1)OCCO3`, 110% (active). Under `Cc1ccc(NC2=C(Cl)C(=O)OC2OC(=O)c2ccccc2C)cc1` (configuration not stated) stands 62% (active); under `Cc1cccc(-n2cnc(C(=O)NNC(=S)Nc3ccccc3)c2)n1`, 107% (active).

Regarding `CCCOc1ccc(Cl)cc1Nc1nc(NCCO)nc(N2CCCC2)n1`, the inhibition is 16.5%. In the case of `C#CCOCCOCCOCCNc1nc(N2CCN(C(=O)C([C@@H](C)O)n3cc([C@@H](N)CCCCN)nn3)CC2)nc(N2CCN(C(=O)[C@H](CCCCN)n3cc(CN)nn3)CC2)n1` (some centres not stated), the inhibition is 113% (active). As for `CCN1CCN(CCNC(=O)c2ccc(/C=C3/Sc4ccccc4N(Cc4cccc(C)c4)C3=O)cc2)CC1`, the inhibition was 85.6% (active). Under `Cn1c(C(=O)NCCCN2CCN(c3cccc(Cl)c3)CC2)cc2c(=O)n(C)c3ccccc3c21` stands 38.7%. As to `Cc1ccccc1C(=O)OC1OC(=O)C(Cl)=C1Nc1ccccc1` (configuration not stated), the inhibition is 88.9% (active).

For `C[C@@H](CN1CCC[C@H]1CN1C(N)=NC[C@@H]1Cc1ccccc1)N1C[C@@H](Cc2ccccc2)N(CCCC2CCCC2)C1=N`, the inhibition was 58.5% (active). As for `Cc1cc(C)c(NC(=O)C[N+](C)(C)CC(O)COc2cccc3ccccc23)c(C)c1` (configuration not stated), the inhibition is 60.3% (active). In the case of `CCOCCCNC(=O)c1cn(CC(C)C)c(=O)c2c1c1ccccc1n2C` it was 37.9%; in that of `COc1ccnc2c1c(=O)n(Cc1cccc(F)c1)c(=O)n2C`, 52.3% (active). In the case of `CC1(C)Cc2ccccc2-c2[nH]c(=S)[nH]c(=O)c21` it was 26.2%. In the case of `COc1cccc(Cn2cnc3c([N+](=O)[O-])c(C)c(C)cc32)c1` it was 63.7% (active).

For `COc1ccc(/C=N\NC(=O)c2sc(N)nc2C)cc1OC`, the inhibition is 110% (active). Under `CCCC[C@@H]1CN=C(N)N1CCc1cc(C(F)(F)F)cc(C(F)(F)F)c1` stands 55.4% (active); under `Cc1ccc(C(C(=O)NCC2CCCO2)N(C(=O)c2snc(C(N)=O)c2N)c2ccc(C(C)C)cc2)o1` (configuration not stated), 30.4%. Regarding `CC1CC(C)(C)n2c(O)c(N=NC(N)=S)c3cccc1c32` (configuration not stated), the inhibition was 107% (active). In the case of `NC(N)=Nc1nc(-c2ccccc2)c2cc(Cl)ccc2n1` it was 79.9% (active); in that of `C#CCOCCOCCOCCNc1nc(N2CCN(C(=O)CCCCCCCCCCNC(=O)Cn3cc(CCCCCN)nn3)CC2)nc(N2CCN(C(=O)CCCCCCCCCCNC(=O)[C@H](CO)n3cc(CCCSC)nn3)CC2)n1`, 129% (active); in that of `COc1cccc2sc3cc(NCC[C@@H]4CCCN4C)ccc3c(=O)c12`, 41.3%. Under `CN(C(=O)CN(CCO)CC(=O)N(C)C(C)(C)Cc1ccccc1)C(C)(C)Cc1ccccc1` stands 44.3%; under `O=C(CCCCCN1C(=O)c2cccc3cccc(c23)C1=O)NCc1ccco1`, 50.7% (active); under `CCN(CC)CCNC(=O)c1ccc(NC(=O)c2cc(-c3ccncc3)nc3ccccc23)cc1`, 91.5% (active). In the case of `CCCCCCCCCCOC(=O)Cn1c(COc2cccc(OC)c2)[n+](C)c2ccccc21` it was 63.8% (active); in that of `COC(=O)c1cc(-c2cccs2)nc2ccccc12`, 18.1%.

Consider `CCN(CC)CCC(c1cc(OC)c(OC)c(OC)c1)c1c(OC)cc(OC)c2c(-c3ccccc3)cc(=O)oc12` (configuration not stated), for which the inhibition is 35.1%.

On to `CCC(C(=O)NC1CCCC1)N(C(=O)c1snc(C(N)=O)c1N)c1ccc2c(c1)OCCO2` (configuration not stated), for which the inhibition was 95% (active).

Turning to `O=c1c2c(nc3n1CCCCC3)sc1c(O)cccc12`, the inhibition is 104% (active).

`NC(=O)NC(CC(=O)NNC(=O)c1ccccn1)c1ccc(Cl)cc1` (configuration not stated): the inhibition was 95.3% (active). Consider `NC[C@H](Cc1ccccc1)NCCc1cc(C(F)(F)F)cc(C(F)(F)F)c1`, for which the inhibition is 40.1%. In the case of `CC(C)n1cnc2c(Nc3cccc(Cl)c3)nc(N(CCO)CCCO)nc21`, the inhibition was 30.6%.

In the case of `COc1ccc(N(C(=O)c2snc(C(N)=O)c2N)C(C(=O)NC2CCCC2)c2ccco2)cc1OC` (configuration not stated), the inhibition was 96.8% (active). As for `CCOC(=O)[C@@H]1[C@H]2COc3cc(OC)ccc3[C@H]2N2C(=O)N(c3ccc(F)cc3)C(=O)[C@]12C`, the inhibition was 1.2%. On to `COc1cccc(N(C(=O)c2snc(C(N)=O)c2N)C(C(=O)NCC2CCCO2)c2c[nH]c3ccccc23)c1` (configuration not stated), for which the inhibition was 57.9% (active). Under `CCCCN(CCCC)CCC(O)c1cc2c(Cl)cc(Cl)cc2c2cc(C(F)(F)F)ccc12` (configuration not stated) stands 56.5% (active).

Regarding `CCN(CC(=O)NCc1cccs1)C(=O)c1cccc(S(=O)(=O)Nc2ccccc2OC)c1`, the inhibition is 106% (active). In the case of `CCCCN(C)CCCNC(=O)c1cc(-c2cccs2)nc2ccccc12` it was 45.7% (active); in that of `COc1ccc(C(CNC(=O)c2ccc(S(=O)(=O)Nc3ccccc3F)cc2)N(C)C)cc1` (configuration not stated), 114% (active); in that of `c1ccc2c(CCN3CCNC[C@H]3Cc3cccc4ccccc34)cccc2c1`, 44.3%.

On to `COc1ccc(C(CNC(=O)c2cccc(NS(=O)(=O)c3ccc(C)c(F)c3)c2)N2CCCC2)cc1` (configuration not stated), for which the inhibition was 94.5% (active). Under `O=S(=O)(c1ccc(NC(=S)NN=C(C2CC2)C2CC2)cc1)N1CCOCC1` stands 60.4% (active); under `O=C(CCCCCn1c(=O)[nH]c2ccccc2c1=O)NCCc1c[nH]c2ccccc12`, 67.3% (active). Under `C#CCOCCOCCOCCNc1nc(N2CCN(C(=O)C(Cc3ccc(O)cc3)n3cc(C(N)CC(C)C)nn3)CC2)nc(N2CCN(C(=O)C(Cc3ccc(O)cc3)n3cc(C(N)C(C)CC)nn3)CC2)n1` (configuration not stated) stands 23.8%; under `CC1CN(C(=O)CCC(=O)NCCCN2CCC(Cc3ccccc3)CC2)c2cc(Cl)ccc2O1` (configuration not stated), 87.8% (active); under `CCN1C(=NCc2ccc(OC)cc2)N[C@@H](CCc2ccccc2)[C@H](C(=O)NCc2ccc(OC)cc2)[C@H]1C`, 34.8%. Turning to `Cc1ccc(NC(=O)c2cnc(SCC(=O)NCC3CCCO3)n(C)c2=O)cc1` (configuration not stated), the inhibition is 95.9% (active). Take `Cc1cccc(-c2nc3ccc(C(=O)NCCN4CCN(C)CC4)cc3nc2-c2cccc(C)c2)c1`: the inhibition is 72.8% (active). Under `Cc1ccc(-c2noc(CCC(=O)Nc3ccccc3N3CCN(C)CC3)n2)cc1` stands 92.8% (active); under `CC(=O)NC(=S)NNC(=O)c1ccc(Br)cc1`, 89.8% (active); under `C#CCOCCOCCOCCNc1nc(N2CCN(C(=O)CCCCCCCCCCNC(=O)[C@H](CCCCN)n3cc(C)nn3)CC2)nc(N2CCN(C(=O)CCCCCCCCCCNC(=O)[C@H](CO)n3cc(CCCSC)nn3)CC2)n1`, 121% (active). Under `O=C(COC(=O)Cn1cnc2ccccc2c1=O)NCc1ccccc1Cl` stands 57.6% (active).

As to `CCOC(=O)N1CCN(C(=O)Cc2ccc(-n3c(=S)[nH]c4ccccc4c3=O)cc2)CC1`, the inhibition is 37.3%. In the case of `CN(C)c1ccnc2sc3c(=O)n(Cc4ccccc4)cnc3c12` it was 57.1% (active).

Turning to `NC(N)=N/N=C/c1ccc(OCc2ccc(Cl)cc2Cl)cc1`, the inhibition was 121% (active). In the case of `CCOC(=O)C1=C(c2ccccc2)O/C(=C(/C(=O)OC)C(F)(F)F)S1` it was 42.4%. For the compound `CCOc1ccc2nc(N(CCCN(C)C)C(=O)c3ccc(C(=O)c4ccccc4)cc3)sc2c1`, the inhibition is 111% (active).
